High-throughput results as filed in PubChem.
Apoferritin bind – qHTS Assay for Identification of Novel General Anesthetics | hit rate 0.074% among 350,000 | Potency, µM (top dose mostly 77.5 µM), for inactives: top-dose activity change, negative = displacement, most hits filed as inhibitors | apoferritin/1-aminoanthracene competitive binding, fluorescence; active = well fitted inhibition curve with a large enough effect; inconclusive = small, poorly fitted or top-dose-only effect; inactive = no such curve, though single readings can be large or run the other way; also: potency is read from the fitted curve at half-maximal effect; % is scaled to controls: 0 for no effect and ±100 for the full control effect; nearly all actives have a fitted effect of over 20% in size
Target sequence (P02791 2-175 limits assumed): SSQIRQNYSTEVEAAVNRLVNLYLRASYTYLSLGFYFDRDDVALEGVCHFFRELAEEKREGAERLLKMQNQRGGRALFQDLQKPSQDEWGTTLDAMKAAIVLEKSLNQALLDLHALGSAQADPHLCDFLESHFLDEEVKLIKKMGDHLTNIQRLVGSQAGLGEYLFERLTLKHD
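10 uM apoferritin + 50% sat. 1-AMA, PBS; cpd 10 min RT; Ex380/Em535 endpoint; normalized to free probe vs complex; 4-param Hill fit; propofol titration as pos. ctrl.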
D2 ag-1 – HTS Assay for Allosteric Agonists of the Human D2 Dopamine Receptor: Primary Screen for Agonists; activation, % at 2 µM; HEK293 T-REx D2 cells, calcium flux agonist mode; hit rate 0.53% among 340,000; D(2) dopamine receptor (Homo sapiens), P14416;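 active = activation over 3 SD above normal in the single-dose calcium agonist read, cut at about 30% in these data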; also: 0% is about no effect
Target sequence (P14416 whole entry, looked up): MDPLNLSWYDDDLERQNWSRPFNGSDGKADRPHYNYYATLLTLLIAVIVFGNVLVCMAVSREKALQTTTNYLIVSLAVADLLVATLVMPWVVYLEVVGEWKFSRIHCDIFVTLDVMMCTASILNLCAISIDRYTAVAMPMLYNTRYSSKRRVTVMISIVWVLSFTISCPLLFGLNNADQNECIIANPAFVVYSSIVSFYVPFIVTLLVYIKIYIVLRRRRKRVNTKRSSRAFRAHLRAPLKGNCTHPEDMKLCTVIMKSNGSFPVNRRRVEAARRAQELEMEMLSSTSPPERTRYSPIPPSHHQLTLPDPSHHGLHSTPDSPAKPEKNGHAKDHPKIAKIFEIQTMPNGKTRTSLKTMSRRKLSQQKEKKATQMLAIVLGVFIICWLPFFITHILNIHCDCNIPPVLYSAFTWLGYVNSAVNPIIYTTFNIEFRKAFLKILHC
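HEK293 Trex D2 cells, tetracycline-induced, o/n 30 C 5% CO2; no-wash Ca dye, RT 30–90 min; 10-cycle baseline, 23 nl cpd added, kinetic Ca read 180 s; agonist hits = positive Ca response.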
D2 ag-2 – Beta-Arrestin HTS for Positive Allosteric Modulators of the Human D2 Dopamine Receptor: Agonists | D(2) dopamine receptor (Homo sapiens), P14416 | DiscoveRx PathHunter D2 beta-arrestin, luminescence, 90 min; 100% = 57 uM dopamine signal | activation, % (test concentration not listed) | hit rate 0.084% among 360,000; in the data active = activation above about 40%; inconclusive = between about 15% and that limit
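DiscoveRx PathHunter D2 beta-arrestin cells (2,100/well) attached overnight, then compound-stimulated 90 min at 37 C in HBSS/10 mM HEPES/0.1% Tween-20 buffer; beta-galactosidase complementation read by luminescence after 1 h at ambient temperature. Dopamine 57 uM final (EC100) as control.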
D2 PAM-1 – HTS Assay for Positive Allosteric Modulators of the Human D2 Dopamine Receptor: Primary Screen for Potentiators. potentiation, % at 10 µM. HEK293 T-REx D2, calcium flux, EC20 dopamine potentiation. D(2) dopamine receptor (Homo sapiens), P14416. hit rate 0.34% among 340,000;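 active = potentiation over 3 SD above the plate norm, cut at about 30% in these data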; also: 0% is about no effect
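Primary screen. Calcium kinetics in induced HEK293 T-REx D2 cells: compound pre-addition 180 s, EC20 dopamine, 180 s more.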
D2 PAM-2 – Beta-Arrestin HTS for Positive Allosteric Modulators of the Human D2 Dopamine Receptor: Potentiators; DiscoveRx D2 beta-arrestin cells, luminescence, 90 min; 100% = 57 uM dopamine signal; potentiation, % (test concentration not listed); hit rate 0.23% among 360,000; AID 624464, 2012; in the data active = potentiation above about 50%; inconclusive = mostly about 30% to 49%
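D2 cells co-treated with compound plus 50 nM dopamine (EC20) for 90 min at 37 deg C to detect potentiation. Beta-arrestin recruitment was read as enzyme-fragment luminescence after 1 h at ambient temperature. Full response was set by 57 uM dopamine.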
D2 antag – HTS Assay for Allosteric Antagonists of the Human D2 Dopamine Receptor: Primary Screen for Antagonists. D(2) dopamine receptor (Homo sapiens), P14416. HEK293 TREx D2 cells, calcium flux, dopamine EC80. inhibition, % at 10 µM. hit rate 2% among 340,000. AID 485344, 2010; in the data active = inhibition above about 30%; inactive = below that, where a call was filed; also: 0% is about no effect
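Calcium mobilization kinetics were recorded at 1 s intervals in tetracycline-induced HEK293 T-REx D2 cells, first for 180 s after compound addition and then 180 s after EC80 dopamine.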
The depositor's hits bear a star. Shown are actives, neighbours in structure and some others; about 2.5% of the full set was active somewhere.

For COc1ccc(-c2csc(C3=C(O)CN(Cc4ccc(S(N)(=O)=O)cc4)C3=N)n2)cc1OC the results were Apoferritin bind -8%, D2 ag-1 -1, D2 ag-2 -1, D2 PAM-1 4, D2 PAM-2 -21 and D2 antag 1.
Screening CCCOC(=O)Nc1cccc(C(C)=O)c1 returned Apoferritin bind -3%, D2 ag-1 0, D2 ag-2 0, D2 PAM-1 10, D2 PAM-2 -7 and D2 antag 35*.
For Clc1ccc(Cl)c(OCCCCN2CCCCC2)c1 the results were Apoferritin bind -7%, D2 ag-1 -2, D2 ag-2 -3, D2 PAM-1 -31, D2 PAM-2 -15 and D2 antag 86*.
Screening CCC1S/C(=C(\C#N)C(N)=O)N(c2ccc(F)cc2)C1=O (configuration not stated) returned Apoferritin bind -8%, D2 ag-1 1, D2 ag-2 -4, D2 PAM-1 7, D2 PAM-2 -21 and D2 antag -5.
For Cc1c(Br)c([N+](=O)[O-])nn1CC(=O)NC1CCCCCC1 the results were Apoferritin bind 1%, D2 ag-1 -2, D2 ag-2 -2, D2 PAM-1 1, D2 PAM-2 -6 and D2 antag 41*.
`Cn1c(=O)c2c(nc(SCC(=O)N3CCCCCC3)n2C)n(C)c1=O` gave Apoferritin bind -11%, D2 ag-1 0, D2 ag-2 -1, D2 PAM-1 -4, D2 PAM-2 -6 and D2 antag -27.
`COCCCNC(=O)c1nn(-c2ccc(C)cc2)c(=O)n(C)c1=O` gave Apoferritin bind 2%, D2 ag-1 0 and D2 PAM-1 7.
Screening CCSc1nnc(NC(=O)c2cccc(S(=O)(=O)N(C)c3ccccc3)c2)s1 returned Apoferritin bind -6%, D2 ag-1 -2, D2 ag-2 -2, D2 PAM-1 4, D2 PAM-2 -10 and D2 antag -8.
For O=C(c1ccccc1)c1ccc2c(c1)OCCOCCOCCOCCO2 the results were Apoferritin bind 10%, D2 ag-1 -2, D2 ag-2 -3, D2 PAM-1 10, D2 PAM-2 -7 and D2 antag 50*.
Screening O=C(OCc1cn([C@H]2CN(Cc3cccs3)[C@@H](c3ccc(Cl)cc3)C[C@@H]2O)nn1)c1ccccc1 returned D2 ag-2 -2 and D2 PAM-2 7.
For CC1CC(C)CN(CCOc2ccccc2-c2ccccc2)C1 (configuration not stated) the results were Apoferritin bind 4%, D2 ag-1 -1, D2 ag-2 -1, D2 PAM-1 -29, D2 PAM-2 -36 and D2 antag 79*.
Screening C=CCNc1nc(Cl)nc(Nc2ccc(OC)cc2OC)n1 returned Apoferritin bind -8%, D2 ag-1 0, D2 ag-2 -1, D2 PAM-1 1, D2 PAM-2 -4 and D2 antag -13.
For OC(CNCC#Cc1ccccc1)c1ccccc1 (configuration not stated) the results were Apoferritin bind -5%, D2 ag-1 20, D2 ag-2 1, D2 PAM-1 -5, D2 PAM-2 -11 and D2 antag 39*.
For CCn1c(CCC(N)=O)nnc1SCC(=O)c1cc(C)n(C2CC2)c1C the results were D2 ag-1 0, D2 ag-2 -4, D2 PAM-1 -4, D2 PAM-2 -1 and D2 antag -9.
Screening COc1ccccc1CN1CCCC(N2CCN(c3ccccc3OC)CC2)C1 (configuration not stated) returned Apoferritin bind -1%, D2 ag-1 1, D2 ag-2 -3, D2 PAM-1 -14, D2 PAM-2 -3 and D2 antag -6.
Screening S=C(Nc1cccc(Cl)c1Cl)NC1CCN(Cc2ccccc2)CC1 returned Apoferritin bind inconclusive, D2 ag-1 1, D2 ag-2 -3, D2 PAM-1 -18, D2 PAM-2 -39 and D2 antag 71*.
For COc1ccc(/C=C/C(=O)Nc2cc(C(F)(F)F)ccc2Cl)cc1 the results were Apoferritin bind -15%, D2 ag-1 0, D2 ag-2 4, D2 PAM-1 -21, D2 PAM-2 -26 and D2 antag 32*.
For O=C(NCCCN1CCN(c2ccccc2)CC1)C1CCCN(c2ncnc3c2nc2n3CCCCC2)C1 (configuration not stated) the results were Apoferritin bind 1%, D2 ag-1 12, D2 ag-2 0, D2 PAM-1 -29, D2 PAM-2 -29 and D2 antag 59*.
`O=C(NC(Cc1ccccc1)C(=O)O)/C(=C/c1ccc(Cl)cc1)NC(=O)c1ccccc1` (configuration not stated) gave Apoferritin bind -4%, D2 ag-1 -1, D2 ag-2 -3, D2 PAM-1 -6, D2 PAM-2 -2 and D2 antag 4.
Screening CC(=O)c1c(C)[nH]c(C(=O)OCC(=O)N2CCc3ccccc32)c1C returned Apoferritin bind -3%, D2 ag-1 -1, D2 ag-2 -1, D2 PAM-1 3, D2 PAM-2 -11 and D2 antag -6.
`CC(Sc1nnc(-c2ccccc2F)n1C1CC1)C(=O)NC(N)=O` (configuration not stated) gave Apoferritin bind -5%, D2 ag-1 0, D2 ag-2 -3, D2 PAM-1 -3, D2 PAM-2 -12 and D2 antag 45*.
For N/C(=N\OC(=O)c1ccc(Br)o1)c1cccnc1 the results were Apoferritin bind -6%, D2 ag-1 0, D2 ag-2 8, D2 PAM-1 -5, D2 PAM-2 inconclusive and D2 antag 9.
For CCCCCN(C(=O)CCC(=O)OCc1ccccc1C)c1c(N)n(CCCC)c(=O)[nH]c1=O the results were D2 ag-1 0, D2 ag-2 -2, D2 PAM-1 -2, D2 PAM-2 20 and D2 antag -3.
O=C(NCc1ccccc1)c1ccc(-c2ccccc2F)o1 was read as Apoferritin bind 5%, D2 ag-1 -2, D2 ag-2 -3, D2 PAM-1 32*, D2 PAM-2 -17 and D2 antag 24.
For COc1ccc(OC)c(CN2CCN(CCc3ccccc3)C(CCO)C2)c1 (configuration not stated) the results were Apoferritin bind -9%, D2 ag-1 1, D2 ag-2 -6, D2 PAM-1 -17, D2 PAM-2 -9 and D2 antag 45*.
